Here are results for 36 molecules from PubChem BioAssay AID1345085 (National Center for Advancing Translational Sciences (NCATS), 2018).

Inconclusive results are not listed. Active and inactive are the calls of the source. The call rests on the fitted dose curve; in most records, active means well fitted cell-killing curve with a large enough effect; inconclusive means small, poorly fitted or top-dose-only effect, or effect the other way; inactive means no such curve, though single readings can be large or run the other way.
On the % scale 0 is the no-effect control and ±100 the full control effect; potency means the concentration at half of the fitted maximal effect.

This test relates to Es-2. Nature of the test: Confirmatory qHTS for gynecologic anti-cancer compounds from libraries of approved drugs and bioactive compounds. Further: nearly all actives have a fitted effect of over 55% in size. To be noted: gynecologic cancer cell panel viability, ATPlite luminescence, 48 h; series mostly up to 57.6 µM; activity change, negative = viability loss: at the top concentration. The procedure, abridged:
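IC50 values derive from an ATPlite ATP-content luminescence assay following 48 h treatment at 37 C. Each compound ran as an 11-concentration, threefold series (57.5 uM to 0.977 nM); HEK 293T served as control line for selectivity index.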
As for `CCCCN(CCCC)C(=O)CN1C[C@H](c2ccc3c(c2)OCO3)[C@@H](C(=O)O)[C@@H]1c1ccc(OC)cc1`, the “activity change, negative = viability loss” value was 20.6% (inactive).
For the molecule `CC(Oc1cc(-n2cnc3ccc(CN4CCN(C)CC4)cc32)sc1C(N)=O)c1ccccc1C(F)(F)F` (stereo unspecified), the Potency is 3.43 µM (active).
As to `COc1cc(N2CCC(N)CC2)ccc1Nc1ncc(Cl)c(-c2c[nH]c3ccccc23)n1`, the “activity change, negative = viability loss” value was -23.3% (inactive).
In the case of `CC[C@]1(O)C[C@H]2CN(CCc3c([nH]c4ccccc34)[C@@](C(=O)OC)(c3cc4c(cc3OC)N(C=O)[C@H]3[C@@](O)(C(=O)OC)[C@H](OC(C)=O)[C@]5(CC)C=CCN6CC[C@]43[C@@H]65)C2)C1`, the Potency is 0.432 µM (active).
With `Cc1cc(C(=O)N2CCN(c3cccc(Cl)c3)CC2)n(-c2ccccc2)n1`, the Potency was 2.43 µM (active).
The same measure, in the same setting: next, `Cc1ccc(C(=O)Nc2ccc(CN3CCN(C)CC3)c(C(F)(F)F)c2)cc1C#Cc1cnc2[nH]ncc2c1`: 0.306 µM (active).
Still for that read-out and setting: next, `Cc1nc(Nc2n[nH]c3c2CN(C(=O)NC(CN(C)C)c2ccccc2)C3(C)C)c2sccc2n1` (stereo unspecified): 4.32 µM (active).
For the molecule `C#C[C@]1(O)CC[C@H]2[C@@H]3CCC4=CC(=O)CC[C@@H]4[C@H]3CC[C@@]21CC`, the “activity change, negative = viability loss” value was 4.9% (inactive).
With `COc1cccc2c1C(=O)c1c(O)c3c(c(O)c1C2=O)C[C@@](O)(C(=O)CO)C[C@@H]3O[C@H]1C[C@H](N)[C@H](O[C@@H]2CCCCO2)[C@H](C)O1`, the Potency is 7.69 µM (active).
`COc1cc2c(Oc3ccc(-c4cnc(Nc5ccc(F)cc5)n(C)c4=O)cc3F)ccnc2cc1OCCCN1CCOCC1`: the “activity change, negative = viability loss” value is -8.74% (inactive).
As to `NS(=O)(=O)OC[C@@H]1C[C@@H](n2ccc3c(N[C@H]4CCc5ccccc54)ncnc32)C[C@@H]1O`, the Potency was 1.72 µM (active).
Still for that read-out and setting: the figure for `CCCC(Nc1nc(-c2ccc(NC(=O)NCC)c(OC)c2)ncc1C)c1cccnc1` (stereo unspecified) is 0.193 µM (active).
As to `CC[C@@]1(O)C(=O)OCc2c1cc1n(c2=O)Cc2cc3c(CN(C)C)c(O)ccc3nc2-1`, the Potency is 0.193 µM (active).
Same read-out and setting: the figure for `CN1CCN(c2ccc(OC(F)(F)F)c(Nc3ncc4c(n3)-c3c(c(C(N)=O)nn3CCO)CC4)c2)CC1` is 0.217 µM (active); for `O=C(c1ccc(F)c(F)c1Nc1ccc(I)cc1F)N1CC(O)([C@@H]2CCCCN2)C1` it is 17.2 µM (active).
On the same count and under the same terms, the figure for `O=C1c2c(O)ccc(O)c2C(=O)c2c(NCCNCCO)ccc(NCCNCCO)c21` is 0.968 µM (active); for `O=c1c(-c2ccc(O)cc2)coc2cc(O)cc(O)c12` it is 17.2 µM (active).
As to `NS(=O)(=O)c1ccc(Nc2nc(OCC3CCCCC3)c3[nH]cnc3n2)cc1`, the “activity change, negative = viability loss” value was -17.6% (inactive).
Turning to `O=C(/C=C/c1cccc(S(=O)(=O)Nc2ccccc2)c1)NO`, the Potency was 2.98 µM (active).
With `COC(C(=O)N1Cc2[nH]nc(NC(=O)c3ccc(N4CCN(C)CC4)cc3)c2C1)c1ccccc1` (stereo unspecified), the “activity change, negative = viability loss” value was 30.1% (inactive).
On the same count and under the same terms, the figure for `Cc1cc(C(C)Nc2ccccc2C(=O)O)c2nc(N3CCOCC3)cc(=O)n2c1` (stereo unspecified) is -20.9% (inactive).
Regarding `CC(C)C[C@H](NC(=O)[C@H](Cc1ccccc1)NC(=O)c1cnccn1)B(O)O`, the Potency was 0.0611 µM (active).
In the case of `Cc1cnc(Nc2cccc(CN3CCOCC3)c2)nc1Nc1cccc(S(=O)(=O)NC(C)(C)C)c1`, the Potency was 6.11 µM (active).
Regarding `Cn1cc(-c2ccc3ncc(Cc4ccc5ncccc5c4)n3n2)cn1`, the “activity change, negative = viability loss” value is 0.637% (inactive).
On the same count and under the same terms, next, `C[C@]12CCC(=O)C=C1CC[C@@H]1[C@@H]2[C@@H](O)C[C@@]2(C)[C@H]1CC[C@]2(O)C(=O)CO`: -15.4% (inactive).
Consider `CC(C)Oc1ccc2c(=O)c(-c3ccccc3)coc2c1`, for which the Potency was 9.68 µM (active).
Take `Fc1cc(-c2cccc3ncc(-c4cnn(C5CCNCC5)c4)nc23)cc(F)c1CN1CCOCC1`: the Potency was 21.7 µM (active).
On the same count and under the same terms, the figure for `Cn1cnc([N+](=O)[O-])c1Sc1ncnc2nc[nH]c12` is 15.3 µM (active).
The same measure, in the same setting: the figure for `CC(C)n1c(/C=C/[C@@H](O)C[C@@H](O)CC(=O)O)c(-c2ccc(F)cc2)c2ccccc21` is 5.44 µM (active).
Regarding `O=c1c2ccccc2nc2n1CCc1c-2[nH]c2ccccc12`, the “activity change, negative = viability loss” value is -0.16% (inactive).
For `Cc1ccc(C(=O)Nc2cccc(C(F)(F)F)c2)cc1-c1ccc2nc(NCCN3CCOCC3)ncc2c1`, the Potency was 5.44 µM (active).
The same measure, in the same setting: next, `S=c1nc[nH]c2nc[nH]c12`: 3.85 µM (active); `CN1CCN(Cc2ccc(NC(=O)Nc3ccc(Oc4cc(NC(=O)C5CC5)ncn4)cc3)cc2C(F)(F)F)CC1`: 0.544 µM (active).
Regarding `Cc1cnc(Nc2ccc(F)cc2Cl)nc1-c1c[nH]c(C(=O)NC(CO)c2cccc(Cl)c2)c1` (stereo unspecified), the “activity change, negative = viability loss” value is -11.1% (inactive).
For the molecule `CO[C@@]12[C@H](COC(N)=O)C3=C(C(=O)C(C)=C(N)C3=O)N1C[C@@H]1N[C@@H]12`, the “activity change, negative = viability loss” value was 12.2% (inactive).
On the same count and under the same terms, the figure for `O=c1cc(CN2CCOCC2)occ1OCCCCCSc1ccnc2cc(C(F)(F)F)ccc12` is -3.9% (inactive).
